Bioassay records: PubChem, The Scripps Research Institute Molecular Screening Center
This is a sample that favours compounds with a hit; in the whole collection about 2.9% have one here.
proKLK7 act: proKLK7 (human) activation, primary screen; P49862; purified proKLK7, EDANS-DABCYL substrate fluorescence; 100% is mature enzyme control, 0% vehicle; activation, % at 7 µM; 0.9% of 370,000 active;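 active = activation above the mean of all tested compounds plus 3 SD, computed per campaign excluding outliers beyond control limits, cut at about 13% in these data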
ADAM17 inh: ADAM17 inhibition, QFRET primary screen | P78536 | recombinant ADAM17, EDANS/DABCYL FRET peptide cleavage | inhibition, % at 6.95 µM | 0.83% of 370,000 active;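 active = inhibition above the mean of compounds lying between control limits plus 3 SD, set per campaign, cut at about 8.5% in these data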;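 note: 0% = DMSO-only wells as the low control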
PLCb3 inh: inhibitors of human phospholipase C beta3. Q01970. Purified PLC-beta3, fluorogenic substrate, fluorescence. 0.18% of 370,000 active. inhibition, % at 12.2 µM; in the data active = inhibition above about 11%;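 note: 0% = median of compound wells on plate and 100% = full blocker control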
PLCg1 inh: PLC-gamma1 (human) inhibition, primary screen; P19174; purified PLC-gamma1, fluorogenic substrate, fluorescence; inhibition, % at 12.2 µM; 0.84% of 370,000 active; in the data active = inhibition above about 9.5%
Target sequence (P19174 whole entry, looked up): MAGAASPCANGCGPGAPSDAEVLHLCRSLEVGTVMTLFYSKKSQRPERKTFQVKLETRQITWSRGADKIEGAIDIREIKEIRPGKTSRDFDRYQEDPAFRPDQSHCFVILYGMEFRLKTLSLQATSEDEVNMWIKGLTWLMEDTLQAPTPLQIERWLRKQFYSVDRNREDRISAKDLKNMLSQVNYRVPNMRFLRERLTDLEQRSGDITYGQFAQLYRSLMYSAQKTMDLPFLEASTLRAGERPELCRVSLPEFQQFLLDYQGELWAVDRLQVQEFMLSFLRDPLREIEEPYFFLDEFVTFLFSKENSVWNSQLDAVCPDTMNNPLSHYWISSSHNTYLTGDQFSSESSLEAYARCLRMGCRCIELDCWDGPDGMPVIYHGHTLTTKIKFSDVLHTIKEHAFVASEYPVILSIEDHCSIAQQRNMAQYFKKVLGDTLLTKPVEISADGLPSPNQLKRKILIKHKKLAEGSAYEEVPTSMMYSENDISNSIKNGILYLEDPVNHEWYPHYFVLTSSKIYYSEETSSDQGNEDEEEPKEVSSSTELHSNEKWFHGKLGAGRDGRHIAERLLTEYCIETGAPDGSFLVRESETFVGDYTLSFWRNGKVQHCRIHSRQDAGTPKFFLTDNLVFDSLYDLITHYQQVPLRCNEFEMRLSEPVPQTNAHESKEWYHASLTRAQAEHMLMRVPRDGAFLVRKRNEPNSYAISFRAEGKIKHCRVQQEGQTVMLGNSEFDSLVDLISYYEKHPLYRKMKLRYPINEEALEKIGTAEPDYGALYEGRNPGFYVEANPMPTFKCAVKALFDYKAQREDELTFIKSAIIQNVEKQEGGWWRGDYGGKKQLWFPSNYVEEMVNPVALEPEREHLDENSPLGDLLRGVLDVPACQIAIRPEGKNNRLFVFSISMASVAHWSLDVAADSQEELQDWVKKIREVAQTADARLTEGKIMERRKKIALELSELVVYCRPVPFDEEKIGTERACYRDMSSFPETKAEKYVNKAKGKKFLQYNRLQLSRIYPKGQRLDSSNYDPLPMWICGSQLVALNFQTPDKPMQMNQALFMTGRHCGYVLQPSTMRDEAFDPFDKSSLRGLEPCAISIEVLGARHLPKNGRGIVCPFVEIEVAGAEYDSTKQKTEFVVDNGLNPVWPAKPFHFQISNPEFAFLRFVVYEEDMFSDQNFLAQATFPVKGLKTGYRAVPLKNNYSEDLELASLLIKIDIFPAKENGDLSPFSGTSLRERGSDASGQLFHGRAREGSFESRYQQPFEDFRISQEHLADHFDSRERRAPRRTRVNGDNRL
ADAM10 inh: inhibits human ADAM10; O14672; recombinant ADAM10, EDANS/DABCYL FRET peptide cleavage, 3 h; inhibition, % at 7 µM; 0.62% of 370,000 active; AID 720582;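 active = inhibition above a per-campaign cutoff equal to the mean of compounds falling between control-based bounds plus 3 SD, cut at about 20% in these data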;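 note: 0% = DMSO wells while the 100% control is not disclosed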
KLK7 act conf: proKLK7 activation, confirmation | shares compounds with proKLK7 act | purified proKLK7, EDANS-DABCYL substrate fluorescence; scaled: vehicle 0, mature enzyme 100 | activation, % at 7 µM | 68% of 3,200 active | AID 686949;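 active = activation, as change over the incubation, above the mean of all tested compounds plus 3 SD, cut at about 13% in these data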
EDANS interfere: fluorescence interference counter-screen for KLK7 activators; AID 686952; activation, % at 7 µM; 80% of 3,200 active; shares compounds with proKLK7 act; EDANS-DABCYL substrate fluorescence interference, no enzyme, 4 h; solvent 0%, active enzyme control 100%;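 active = activation above the all-compound mean plus 3 SD, ignoring values outside control-based bounds, cut at about 4.8% in these data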;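 note: value is the 4 h activation minus the activation read at time zero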
* marks the source's active call; other numbers are inactive results; i = inactive; · = no result given.

SMILES	proKLK7 act	ADAM17 inh	PLCb3 inh	PLCg1 inh	ADAM10 inh	KLK7 act conf	EDANS interfere
CC(=O)c1ccc(N2CCN(S(=O)(=O)c3cc4c(cc3C)NC(=O)CO4)CC2)cc1	20.3*	-4.8	-13.5	-3.3	-1.4	11.5	8.1*
O=C(CN1C(=O)NC2(CCCCC2)C1=O)Oc1ccc2c(C(F)(F)F)cc(=O)oc2c1	63.4*	i	i	i	i	60.7*	65.7*
O=C(NC1CCCCN(Cc2ccc(Cl)cc2)C1=O)c1c(F)cccc1F (stereo not drawn)	0.5	1.2	3.3	4.2	-0.7	·	·
COc1ccc(C2C(C#N)=C(C)NC(C)=C2C#N)c(OC)c1	0.4	-6.1	-24.3	-15.9	-18.0	·	·
COc1cccc(C(NC(C)=O)c2nc(-c3ccc4c(c3)OCO4)cs2)c1 (stereo not drawn)	0.6	0.4	1.6	2.3	4.3	·	·
Nc1ccc2nc(-c3ccc(N)c(Cl)c3)[nH]c2c1	77.3*	i	i	i	i	67.6*	71.7*
CN1Cc2nnn(Cc3ccccc3)c2-c2cc(N3CCCCC3)ccc2S1(=O)=O	-1.4	-58.6	-421.1	-379.9	-166.5	·	·
O=C(Nc1cccc(F)c1)OCCCN1CCC2(CCC(c3ccccc3)CC2)C1 (stereo not drawn)	-0.5	-0.9	0.3	2.6	-1.8	·	·
COc1ccc(-c2cc3ccccc3c(=O)o2)cc1	21.0*	-478.9	i	i	i	-28.5	-29.5
CCOC(=O)c1c(NC(=S)Nc2ccc(Cl)cc2)sc2c1CCN(C)C2	17.8*	-24.6	-70.0	-67.8	-94.4	20.0*	21.1*
COC(=O)C1=C(C)N(C)C(=NCC2CC2)NC1c1ccc(Cl)cc1 (stereo not drawn)	0.1	-3.4	2.7	0.5	-6.1	·	·
COc1ccccc1C1NC(=O)NC(C)=C1C(=O)OC1CCCCC1 (stereo not drawn)	-0.4	0.8	1.5	0.7	-16.2	·	·
COc1ccc(-c2cc(=O)c3cccc(CC(=O)O)c3o2)cc1	79.5*	i	i	i	i	82.5*	81.5*
Cc1c(C)c2c(OCC(=O)N[C@@H](Cc3ccccc3)C(=O)O)cc3c(c2oc1=O)CCC(C)(C)O3	55.9*	i	i	i	i	58.5*	58.0*
OC1c2c(F)cccc2N=C2CCCCN21 (stereo not drawn)	14.0*	-275.0	-402.4	-287.3	i	11.4	8.3*
COc1cccc(NC(=O)CN(C)C(=O)CC2Sc3ccccc3NC2=O)c1 (stereo not drawn)	-0.2	-1.1	-4.6	1.1	-7.2	·	·
CCCn1c(-c2ccc[nH]c2=O)nc2ccccc21	2.7	-245.9	-277.2	-228.1	i	·	·
CC1ON=C(c2ccccn2)N(Cc2ccc(S(C)(=O)=O)cc2)C1=O (stereo not drawn)	-0.9	-4.6	-9.7	0.0	-18.8	·	·
COc1cccc(-c2cc(C(C)=O)c3n(c2=O)CCC3)c1OC	-0.1	0.1	-0.1	0.7	5.8	·	·
COc1cccc(NC(=O)COC(=O)C2CCN(S(=O)(=O)c3cccs3)CC2)c1	0.4	2.6	0.5	3.0	6.5	·	·
Nc1ccc(-c2nc3ncccc3o2)c(O)c1	21.0*	i	i	-470.6	i	22.1*	20.9*
O=C(Nc1c(S(=O)(=O)c2ccc(Cl)cc2)csc1Br)c1ccccc1Cl	0.3	2.6	-4.3	-0.2	3.8	·	·
Nc1ccn([C@@H]2O[C@H](C(=O)N[C@H](Cc3ccccc3)C(=O)N3CCN(C(=O)N4CCCCC4)CC3)[C@@H](O)[C@H]2O)c(=O)n1	0.8	-0.4	-2.4	-1.5	1.4	·	·
CCOC(=O)c1ccc(C(=O)OCC)c(NC(=S)Nc2ccc([N+](=O)[O-])cc2OC)c1	13.2*	-134.5	-167.2	-146.0	-480.1	11.6	6.9*
CCc1cc(=O)oc2cc(OC(=O)CN3C(=O)NC4(CCCC4)C3=O)ccc12	97.0*	i	i	i	i	59.8*	67.7*
O=c1cc(-c2ccc(O)cc2)oc2cc(O)cc(O)c12	0.2	-2.5	-7.9	1.5	-7.0	·	·
COc1cc2c(cc1OC)CN(Cc1cc(=O)n3c(-c4ccccc4)csc3n1)CC2	32.8*	-230.0	i	i	i	-16.0	-9.8
COC(=O)[C@]12C[C@H](CC(=O)NCC3CCCCC3)C(=O)N(Cc3ccc(Cl)cc3Cl)C1=C[C@H](C1CCCC1)O[C@@H]2C	0.1	-1.7	2.1	1.5	5.6	·	·
